Measured values: the supplement of paper PMC10849652
About 7,900 targets were measured; listed, in parts, are those with a hit and a random draw of the rest. About 0.6% of all pairs of compound and target were hits. Unmarked numbers belong to inactive results.

Columns and labels:
Experiment in all cases: log2 fold change, soluble protein after heating vs DMSO (PISA); higher = thermal stabilisation; K562 cells, 10 uM, 30 min; active = over 0.2 and 3.5 SD of the protein, either way, in both replicates (recomputed)
[1] = compound: CC[C@@H]1C(=O)N(C)c2cnc(Nc3ccc(C(=O)NC4CCN(C)CC4)cc3OC)nc2N1C1CCCC1
Method in brief: (§1)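 Thermal stability values are relative to control samples and come from duplicates. They are expressed as log2 fold changes. For measurement, K562 cells (2×10^6 cells/mL) received 10 μM compound for 30 min, and aliquots were heated for 3 min over 48°C-58°C, pooled, and extracted at 4°C in PBS with 0.5% NP-40. Soluble protein, the supernatant after 21,000xg for 90 min, was quantified by TMTpro 16plex LC-MS/MS with equalised channel sums.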

[2] = compound: CC[C@@H]1C(=O)N(C)c2cnc(Nc3ccc(C(=O)N[C@H]4CC[C@H](N5CCN(CC6CC6)CC5)CC4)cc3OC)nc2N1C(C)C [volasertib]
Method in brief: as §1

[3] = compound: CC[C@H](C)N1C=C(C2=C(C=C(C=C21)C3=CN=C(C=C3)N4CCNCC4)C(=O)NCC5=C(C=C(NC5=O)C)C)C
Method in brief: as §1

[4] = compound: CC[C@H](C)[C@@H](C(=O)N[C@@H]([C@@H](C)O)C(=O)N[C@@H](CC(C)C)C(=O)[C@]1(CO1)C)NC(=O)[C@H]([C@@H](C)CC)N(C)C(=O)C [epoxomicin]
Method in brief: as §1

[5] = compound: CCn1c(C(=O)N(C2CC2)C2CC2)cc2c3c(ncn3C)c(Nc3cc(C)n(C)n3)nc21
Method in brief: as §1

[6] = compound: CCn1cc(-c2ccnc3[nH]c(-c4cccc(CN(C)C)c4)cc23)c(-c2ccc(NC(=O)N(C)C)cc2)n1
Method in brief: as §1

[7] = compound: CN(C)CC(=O)Nc1ccc2[nH]c(=O)c3ccccc3c2c1
Method in brief: as §1

[8] = compound: CN(CCOC1=CC=C(C=C1)C[C@H]2C(=O)NC(=O)S2)C3=CC=CC=N3 (racemic) [rosiglitazone]
Method in brief: as §1

[9] = compound: CN1C2=C(C3=C1C(=O)N(N=C3)CC4=CC(=CC=C4)N)SC(=C2)S(=O)C
Method in brief: as §1

[10] = compound: CN1CCC(CNc2ccc3ncc(-c4cccc(OC(F)(F)F)c4)n3n2)CC1
Method in brief: as §1

[11] = compound: CN1CCN(CCOc2cc(OC3CCOCC3)c3c(Nc4c(Cl)ccc5c4OCO5)ncnc3c2)CC1 [saracatinib]
Method in brief: as §1

[12] = compound: CN1CCN(c2nc(C3=C(c4c[nH]c5ccccc45)C(=O)NC3=O)c3ccccc3n2)CC1 [sotrastaurin]
Method in brief: as §1

[13] = compound: CN1CC[C@H](c2c(O)cc(O)c3c(=O)cc(-c4ccccc4Cl)oc23)[C@H](O)C1 [alvocidib]
Method in brief: as §1

[14] = compound: CN1CCc2c(c3ccccc3n2Cc2ccc(C(=O)NO)cc2)C1 [Tubastatin A]
Method in brief: as §1

[15] = compound: CNC(=O)C1=CC=CC=C1NC2=NC(=NC=C2Cl)NC3=C(C=C(C=C3)N4CCOCC4)OC
Method in brief: as §1

[16] = compound: CNC(=O)c1ccc(Nc2ncc(C(F)(F)F)c(NCc3nccnc3N(C)S(C)(=O)=O)n2)cc1 [defactinib]
Method in brief: as §1

[17] = compound: CNCc1ccc(-c2[nH]c3cc(F)cc4c3c2CCNC4=O)cc1 [rucaparib]
Method in brief: as §1

[18] = compound: CNc1nc(-c2ccc3c(N)n[nH]c3c2)cc(N2C[C@@H](C(=O)NC3CCCCC3)CC[C@H]2C)n1
Method in brief: as §1

[19] = compound: COC(=O)N[C@@H](C)CNc1nccc(-c2cn(C(C)C)nc2-c2cc(Cl)cc(NS(C)(=O)=O)c2F)n1 [encorafenib]
Method in brief: as §1

[20] = compound: COC(=O)[C@H](CCSC)NC(=O)C1=C(C=C(C=C1)NC[C@H](CS)N)C2=CC=CC=C2
Method in brief: as §1

UniProt P13807, sequence (P13807 whole entry, looked up): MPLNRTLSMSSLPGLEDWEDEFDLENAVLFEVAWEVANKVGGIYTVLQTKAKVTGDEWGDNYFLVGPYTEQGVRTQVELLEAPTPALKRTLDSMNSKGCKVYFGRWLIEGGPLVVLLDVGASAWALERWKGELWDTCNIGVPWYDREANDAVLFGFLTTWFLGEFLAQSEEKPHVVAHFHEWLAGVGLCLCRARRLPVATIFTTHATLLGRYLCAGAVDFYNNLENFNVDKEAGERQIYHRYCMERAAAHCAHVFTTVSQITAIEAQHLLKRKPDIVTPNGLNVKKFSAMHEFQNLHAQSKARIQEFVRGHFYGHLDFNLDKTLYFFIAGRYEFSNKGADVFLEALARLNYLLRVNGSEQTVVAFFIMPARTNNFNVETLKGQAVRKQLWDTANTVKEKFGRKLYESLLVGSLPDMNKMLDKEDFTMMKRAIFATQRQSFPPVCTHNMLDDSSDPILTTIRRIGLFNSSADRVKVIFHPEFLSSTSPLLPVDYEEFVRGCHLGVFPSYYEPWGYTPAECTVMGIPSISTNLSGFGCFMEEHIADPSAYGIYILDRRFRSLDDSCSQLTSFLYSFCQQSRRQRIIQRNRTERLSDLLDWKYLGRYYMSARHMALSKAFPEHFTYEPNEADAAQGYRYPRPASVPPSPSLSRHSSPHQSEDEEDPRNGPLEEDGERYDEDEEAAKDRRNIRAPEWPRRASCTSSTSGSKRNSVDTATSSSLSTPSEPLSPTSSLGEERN
UniProt O94925, sequence (O94925 whole entry, looked up): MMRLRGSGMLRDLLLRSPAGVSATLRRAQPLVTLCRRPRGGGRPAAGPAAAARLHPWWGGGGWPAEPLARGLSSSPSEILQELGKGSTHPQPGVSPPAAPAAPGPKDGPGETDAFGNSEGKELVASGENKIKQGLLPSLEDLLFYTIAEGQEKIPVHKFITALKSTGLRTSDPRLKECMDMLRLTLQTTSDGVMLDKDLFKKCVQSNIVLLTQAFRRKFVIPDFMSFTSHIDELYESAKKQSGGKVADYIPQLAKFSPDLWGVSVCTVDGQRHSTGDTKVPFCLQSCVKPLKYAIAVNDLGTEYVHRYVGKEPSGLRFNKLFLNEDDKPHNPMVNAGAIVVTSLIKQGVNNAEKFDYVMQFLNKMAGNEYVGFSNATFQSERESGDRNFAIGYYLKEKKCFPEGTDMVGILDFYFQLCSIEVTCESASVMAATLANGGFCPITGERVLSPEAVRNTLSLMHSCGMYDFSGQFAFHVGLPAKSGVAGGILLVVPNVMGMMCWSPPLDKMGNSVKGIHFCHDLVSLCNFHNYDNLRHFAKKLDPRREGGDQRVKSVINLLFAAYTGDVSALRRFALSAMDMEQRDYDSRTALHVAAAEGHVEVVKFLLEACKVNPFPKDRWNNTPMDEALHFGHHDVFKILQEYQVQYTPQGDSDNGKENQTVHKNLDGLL
UniProt Q9H6D7, sequence (Q9H6D7 whole entry, looked up): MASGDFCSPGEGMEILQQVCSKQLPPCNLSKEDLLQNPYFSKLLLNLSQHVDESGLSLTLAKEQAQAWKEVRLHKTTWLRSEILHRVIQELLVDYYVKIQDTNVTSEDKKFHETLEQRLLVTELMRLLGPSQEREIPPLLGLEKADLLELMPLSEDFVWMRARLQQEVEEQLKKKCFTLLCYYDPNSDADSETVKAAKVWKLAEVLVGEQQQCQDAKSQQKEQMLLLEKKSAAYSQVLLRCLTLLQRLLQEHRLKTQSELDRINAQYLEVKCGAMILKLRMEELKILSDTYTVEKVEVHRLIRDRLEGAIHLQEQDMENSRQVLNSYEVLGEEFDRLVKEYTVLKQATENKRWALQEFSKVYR
UniProt Q9BUP3, sequence (Q9BUP3 whole entry, looked up): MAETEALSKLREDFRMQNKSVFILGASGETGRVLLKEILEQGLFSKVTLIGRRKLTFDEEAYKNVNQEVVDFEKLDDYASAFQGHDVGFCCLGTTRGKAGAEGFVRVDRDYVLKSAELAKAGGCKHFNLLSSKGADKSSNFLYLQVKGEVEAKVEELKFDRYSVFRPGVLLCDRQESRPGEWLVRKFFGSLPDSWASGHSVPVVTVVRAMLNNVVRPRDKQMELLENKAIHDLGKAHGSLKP
UniProt P40939, sequence (P40939 whole entry, looked up): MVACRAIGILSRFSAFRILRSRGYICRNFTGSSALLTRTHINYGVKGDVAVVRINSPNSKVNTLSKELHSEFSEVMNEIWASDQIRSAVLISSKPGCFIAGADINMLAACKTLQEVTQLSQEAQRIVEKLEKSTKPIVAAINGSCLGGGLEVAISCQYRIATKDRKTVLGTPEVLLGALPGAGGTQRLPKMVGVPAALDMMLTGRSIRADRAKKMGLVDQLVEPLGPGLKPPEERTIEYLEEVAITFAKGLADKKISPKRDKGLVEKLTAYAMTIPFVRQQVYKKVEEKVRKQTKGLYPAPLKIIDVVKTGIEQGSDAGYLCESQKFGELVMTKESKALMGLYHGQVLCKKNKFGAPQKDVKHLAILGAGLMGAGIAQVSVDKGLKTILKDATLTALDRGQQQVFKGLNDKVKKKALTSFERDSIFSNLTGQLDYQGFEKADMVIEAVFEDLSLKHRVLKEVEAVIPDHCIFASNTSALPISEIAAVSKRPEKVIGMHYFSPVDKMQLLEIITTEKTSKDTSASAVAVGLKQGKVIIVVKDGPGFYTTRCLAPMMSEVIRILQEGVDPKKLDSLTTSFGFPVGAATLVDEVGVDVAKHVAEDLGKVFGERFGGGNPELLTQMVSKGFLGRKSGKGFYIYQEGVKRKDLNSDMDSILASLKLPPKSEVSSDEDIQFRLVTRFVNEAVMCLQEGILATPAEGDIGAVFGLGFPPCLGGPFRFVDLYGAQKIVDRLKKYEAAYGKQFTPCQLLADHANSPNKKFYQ
UniProt Q9BUJ2, sequence (Q9BUJ2 whole entry, looked up): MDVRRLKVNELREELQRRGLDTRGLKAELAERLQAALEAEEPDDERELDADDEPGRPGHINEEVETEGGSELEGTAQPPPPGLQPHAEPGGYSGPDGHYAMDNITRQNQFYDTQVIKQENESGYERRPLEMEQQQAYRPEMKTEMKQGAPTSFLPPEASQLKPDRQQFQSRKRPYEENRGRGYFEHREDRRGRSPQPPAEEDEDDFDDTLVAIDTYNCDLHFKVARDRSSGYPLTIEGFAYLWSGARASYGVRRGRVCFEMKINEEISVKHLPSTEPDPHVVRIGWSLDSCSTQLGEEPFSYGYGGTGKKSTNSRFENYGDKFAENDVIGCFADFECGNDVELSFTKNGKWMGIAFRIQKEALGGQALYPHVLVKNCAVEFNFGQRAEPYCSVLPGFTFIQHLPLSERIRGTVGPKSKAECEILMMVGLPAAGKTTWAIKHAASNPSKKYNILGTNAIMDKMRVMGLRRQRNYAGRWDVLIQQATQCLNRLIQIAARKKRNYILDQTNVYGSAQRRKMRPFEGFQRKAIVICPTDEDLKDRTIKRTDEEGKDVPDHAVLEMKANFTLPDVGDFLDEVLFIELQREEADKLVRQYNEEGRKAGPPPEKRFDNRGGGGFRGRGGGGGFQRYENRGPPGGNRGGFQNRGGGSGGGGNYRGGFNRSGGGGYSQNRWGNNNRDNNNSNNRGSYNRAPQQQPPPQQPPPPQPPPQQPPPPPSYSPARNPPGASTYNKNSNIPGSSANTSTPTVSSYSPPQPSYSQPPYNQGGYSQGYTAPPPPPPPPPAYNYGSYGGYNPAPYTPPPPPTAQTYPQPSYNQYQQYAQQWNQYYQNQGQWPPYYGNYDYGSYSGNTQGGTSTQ
UniProt P55795, sequence (P55795 whole entry, looked up): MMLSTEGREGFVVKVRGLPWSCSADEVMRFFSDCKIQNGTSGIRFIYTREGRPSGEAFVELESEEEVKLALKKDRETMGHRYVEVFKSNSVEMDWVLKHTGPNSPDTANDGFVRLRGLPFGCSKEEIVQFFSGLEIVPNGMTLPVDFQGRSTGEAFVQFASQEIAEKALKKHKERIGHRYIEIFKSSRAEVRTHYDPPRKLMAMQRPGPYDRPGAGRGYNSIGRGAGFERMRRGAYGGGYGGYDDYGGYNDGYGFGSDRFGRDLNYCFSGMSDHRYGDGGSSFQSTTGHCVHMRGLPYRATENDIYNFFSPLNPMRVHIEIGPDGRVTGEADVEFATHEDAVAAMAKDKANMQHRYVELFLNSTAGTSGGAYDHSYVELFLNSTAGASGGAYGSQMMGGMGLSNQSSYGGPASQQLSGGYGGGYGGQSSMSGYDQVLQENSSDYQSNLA

Row | Target | log2 fold change [1] | log2 fold change [2] | log2 fold change [3] | log2 fold change [4] | log2 fold change [5] | log2 fold change [6] | log2 fold change [7] | log2 fold change [8] | log2 fold change [9] | log2 fold change [10] | log2 fold change [11] | log2 fold change [12] | log2 fold change [13] | log2 fold change [14] | log2 fold change [15] | log2 fold change [16] | log2 fold change [17] | log2 fold change [18] | log2 fold change [19] | log2 fold change [20]
1 | HTATIP2 isoform 3 (UniProt Q9BUP3) | -0.029 | -0.168 | 0.035 | 0.008 | 0.02 | -0.013 | 0.009 | -0.025 | -0.016 | -0.148 | -0.016 | 0.023 | -0.113 | -0.009 | -0.001 | -0.065 | 0.023 | 0.022 | 0.01 | -0.016
2 | GLS isoform 3 (UniProt O94925) | -0.172 | -0.699 (active) | 0.126 | 0.152 | -0.017 | -0.055 | 0.069 | 0.046 | -0.039 | -0.364 | -0.025 | -0.027 | -0.246 | 0.14 | -0.025 | -0.139 | -0.045 | -0.063 | 0.039 | 0
3 | HIST2H3A (UniProt Q71DI3) | -0.206 | 0.111 | -0.023 | -0.003 | -0.185 | 0.315 | -0.124 | 0.011 | 0.56 | 0.09 | -0.196 | 0.063 | 0.165 | 0.17 | -0.166 | 0.339 | 0.306 | 0.185 | -0.063 | 0.093
4 | HADHA (UniProt P40939) | 0.03 | 0.469 | 0.107 | 0.055 | 0.231 | -0.233 | 0.023 | -0.019 | -0.053 | -0.334 | -0.102 | 0.032 | -0.238 | 0.05 | 0.044 | -0.19 | 0.177 | 0.595 (active) | -0.024 | -0.191
5 | HAUS4 (UniProt Q9H6D7) | -0.138 | -0.027 | 0.123 | -0.391 | -0.04 | 0.032 | -0.072 | 0.027 | 0.246 | 0.049 | 0.466 | -0.194 | 0.035 | 0.044 | 0.195 | 0.019 | 0.337 | 0.044 | 0.194 | -0.03
6 | HNRNPH2 (UniProt P55795) | -0.119 | -0.667 (active) | 0.073 | -0.004 | -0.202 | 0 | 0.069 | 0.038 | 0.087 | -0.06 | -0.065 | -0.081 | -0.106 | 0.101 | -0.079 | -0.173 | 0.002 | -0.001 | 0.02 | -0.068
7 | HNRNPUL1 (UniProt Q9BUJ2) | 0.051 | -0.069 | 0.014 | 0.019 | -0.029 | 0.004 | 0.013 | -0.001 | 0.099 | 0.031 | -0.016 | 0.039 | 0.082 | 0 | 0.008 | 0.018 | 0.075 | 0.034 | 0.063 | -0.011
8 | GYS1 (UniProt P13807) | 0.229 | 0.224 | 0.059 | -0.034 | 0.069 | 0.139 | 0.029 | -0.1 | 0.364 | 0.123 | -0.255 | -0.286 | 0.1 | 0.035 | 0.107 | 0.057 | 0.077 | 0.193 | 0.176 | -0.047
